Screening results (PubChem)
Rows were chosen to be rich in hits. Some 11% of all compounds tested hit in one or more screens of this group.
NS1 inh – qHTS Assay for Inhibitors of Influenza NS1 Protein Function. AID 2326, 2010. Potency, µM (highest dose often 46.1 µM), without a hit: top-dose activity, positive = more growth. actives 0.4% (n = 270,000); calls by dose curve; further: actives are rising curves; nearly all actives have a fitted effect of over 50% in size
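Read-out: OD600 growth recovery of NS1-expressing budding yeast. Cells grown overnight at 30C in -URA glucose medium, washed, resuspended and diluted 1:100 in 2% galactose assay medium, pH 6.0. Same strain lacking NS1 served as positive control.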
Sm TGR inh – qHTS Assay for the Inhibitors of Schistosoma Mansoni Peroxiredoxins; Schistosoma mansoni thioredoxin glutathione reductase (TGR), Q962Y6; purified TGR, DTNB reduction, TNB absorbance 405 nm; Potency, µM (top dose mostly 114 µM), for the others: at the top dose activity change, negative = inhibition, actives largely listed as inhibitors; actives 3% (n = 360,000); AID 485364, 2010; further: on the % scale 0 is the no-effect control and ±100 the full control effect; nearly all actives have a fitted effect of over 60% in size
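Kinetic colorimetric format: TGR-catalysed, NADPH-driven DTNB reduction monitored via TNB absorbance. Enzyme dispensed at 20 nM; compound exposure 15 min at room temperature before reaction start.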
Pf growth 96h – Primary qHTS for delayed death inhibitors of the malarial parasite plastid, 96 hour incubation; P. falciparum luciferase reporter growth, 96 h; Potency, µM (titrated, usually from 28.7 µM), without a hit: at the top dose activity change, negative = inhibition, actives largely listed as inhibitors; actives 6.9% (n = 320,000); AID 504834, 2011; further: on the % scale 0 is the no-effect control and ±100 the full control effect
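Erythrocytes infected with luciferase-expressing P. falciparum were dispensed at 2% hematocrit and 0.05% parasitemia (final), then incubated with compounds 96 hours at 37 C in 5% CO2. Luminescence after detection reagent addition reported growth.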
AMA1 RON2 block – qHTS for Inhibitors of AMA1-RON; Towards Development of Antimalarial Drug Lead: Primary Screen | AlphaScreen AMA1-biotinylated RON2 peptide binding | Potency, µM (highest dose often 58.2 µM), without a hit: at the highest dose activity change, negative = inhibition, usual class: inhibitors | AID 720542, 2013 | actives 0.2% (n = 360,000) | Plasmodium falciparum AMA1 (3D7) - RON2 peptide interaction;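 further: 0% = vehicle wells and -100% = peptide control; nearly all actives have a fitted effect of over 45% in size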
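AMA1 (3D7) with his tag at 25 nM final met compounds first, then biotinylated RON2 peptide at 25 nM; detection used donor plus acceptor beads, 10 µg/mL apiece, read by AlphaScreen after 30 min at room temperature.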
Pf growth 48h – Primary qHTS for delayed death inhibitors of the malarial parasite plastid, 48 hour incubation. P. falciparum luciferase growth in erythrocytes, 48 h. AID 504832, 2011. actives 5.9% (n = 310,000). Potency, µM (top dose mostly 28.7 µM), inactives show at the top dose activity change, negative = inhibition, most hits filed as inhibitors; further: on the % scale 0 is the no-effect control and ±100 the full control effect
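Luminescence readout; reporter = integrated firefly luciferase in P. falciparum. RBC culture at 2% hematocrit, 0.1% parasitemia final, 37 C/5% CO2; decreased signal taken as growth inhibition.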
Active calls of the source: *; u = inconclusive; x = no result given; ! = a repeat was not active. Unless noted, the call rests on the fitted dose curve; in most records, active means well fitted curve in the direction sought with a large enough effect; inconclusive means small, poorly fitted or top-dose-only effect, or another doubt; inactive means no such curve, though single readings can be large; an effect the other way counts as inactive or inconclusive. Potency means the concentration at half of the fitted maximal effect.

SMILES | NS1 inh | Sm TGR inh | Pf growth 96h | AMA1 RON2 block | Pf growth 48h
COc1c2c(c(OC)c3ccccc13)[C@]1(OC2)O[C@H](CCO)C[C@H](O)[C@H]1O | x | x | x | 4.0% | x
O=C(CCCN1C(=O)/C(=C\c2cccs2)SC1=S)Nc1ccc(O)cc1C(=O)O | -12.3% | -1.8% | u | -6.8% | 4.6%
O=C1CC(c2ccc3c(c2)OCO3)CN1 (stereo unspecified) | 2.2% | -1.4% | u | 1.8% | 22.6%
CCOC(=O)C1CCCN(CC(=O)Nc2nc(-c3ccccc3)cs2)C1 (stereo unspecified) | -54.5% | -0.7% | 0.0% | 14.2% | u
O=C(CSc1nnc2c(n1)[nH]c1ccccc12)N1CCCCC1 | -1.5% | -12.0% | u | 4.8% | u
CCn1c(SCC(=O)Nc2ccc(-c3nc4ccc(C)cc4s3)cc2)nnc1-c1ccccc1 | 3.2% | -29.4% | 13.1µM* | x | 213.7%
CN1CCN(C(=O)C(=O)Nc2c3c(nn2-c2cccc(Cl)c2)CSC3)CC1 | x | 2.6% | x | x | x
O=C(O)CCn1c(-c2ccccc2)cc2ccccc21 | -33.7% | 65.1% | u | 8.7% | 13.4%
Cc1sc2ncnc(Sc3ccccc3C(=O)Nc3ccccc3Cl)c2c1C | -6.4% | -14.0% | u | 0.7% | 11.7µM*
CCOC(=O)Cc1csc(Nc2c(C)n(C)n(-c3ccccc3)c2=O)n1 | 4.8% | -17.4% | -10.6% | -3.4% | 0.2%
COc1ccc(OC)c(NC(=O)CCn2cccn2)c1 | x | -1.7% | x | x | x
Cc1cc(NC(=O)CSc2nnc(-c3ccco3)n2C)no1 | x | -27.7% | 5.6% | 16.0% | u
CC(C)c1ccc(C(C(=O)NC2CCCCC2)N(C(=O)c2csnn2)C2CC2)cc1 (stereo unspecified) | 9.2% | -8.0% | 10.9% | -4.1% | 13.1µM*
COCc1cc(=O)[nH]c(Nc2nc3ccc(C)cc3o2)n1 | -10.7% | -17.5% | u | u | 2.94µM*
C=C(C)CSc1cc(C)nc2c(-c3ccccc3)c(C)nn12 | -6.0% | u | 10.4µM* | 82.7% | 6.57µM*
Cc1ccc(NC(=O)CN2C(=O)COc3ccc(S(=O)(=O)NC4CCCC4)cc32)cc1N(C)C | x | 5.6% | x | x | x
COC(=O)c1[nH]c2cc(C)ccc2c1NC(=O)CN1CCN(C(=O)c2ccco2)CC1 | -10.1% | u | 3.29µM* | 34.5% | u
O=C(CCCn1c(=S)[nH]c2cc3c(cc2c1=O)OCO3)NCc1cccc(Cl)c1 | -0.2% | -10.8% | 9.28µM* | 113.5% | -29.4%
Cc1ccc2cc3cc(C(=O)NCCCN4CCCCCC4)oc3nc2c1 | 4.6% | 31.6µM* | u | -9.2% | u
CC1CCCN(C(=O)COC(=O)CNS(=O)(=O)c2ccc3ccccc3c2)C1 (stereo unspecified) | x | 1.6% | 66.4% | -2.1% | 36.7%
CCN(CC(=O)Nc1c(F)cccc1F)C(=O)/C=C/c1ccc2c(c1)OCO2 | x | -10.5% | 0.0% | 44.5% | 13.6%
COc1ccc(C(C(=O)NCC2CCCO2)N(Cc2ccccc2)C(=O)c2snc(C(N)=O)c2N)cc1OC (stereo unspecified) | -2.3% | 8.9% | u | -0.9% | u
CC1=NN(C(C#N)c2ccc(F)cc2)C(c2ccccc2)C1 (stereo unspecified) | u | -0.1% | 14.7µM* | 0.6% | -27.0%
COc1ccc(SC[C@H](Cc2ccccc2)N2CC[C@@H](C(C)(C)C)CCC2=O)cc1 | x | -20.5% | u | -8.6% | 11.7µM*
COc1ccc(O)c(N)c1 | 0.5% | 3.16µM* | -106.9% | x | 32.2%
COc1ccc(C(=O)/C=C2/Sc3cc4c(cc3N2C)OCO4)cc1 | 5.6% | 7.0% | 2.08µM* | -7.8% | 27.8%
COc1cc(/C=C2\CCC/C(=C\c3ccc(O)c(OC)c3)C2=O)ccc1O | -0.8% | u | 5.36µM*! | -7.8% | 9.28µM*
Cc1ccc(C(=O)Nc2cccc(C(F)(F)F)c2)cc1Nc1cnccn1 | -3.2% | -30.2% | u | -3.4% | u
Cc1nc(C)c(-c2ccc(SCC(=O)Nc3cccc(F)c3)nn2)s1 | 5.1% | -2.9% | u | 21.5% | 6.0%
